Shiga inhibitor = A qHTS for Small Molecule Inhibitors of Shiga Toxin. inhibition, % at 38.7 µM. Vero cells, Shiga toxin protein synthesis inhibition reporter. actives 9.2% (n = 290,000); in the data active means inhibition mostly above about 28%, no sharp cut-off; inactive means mostly below about 43%; further: 0% is about no effect
Sm TGR block = qHTS Assay for the Inhibitors of Schistosoma Mansoni Peroxiredoxins; Schistosoma mansoni thioredoxin glutathione reductase (TGR), Q962Y6; AID 485364, 2010; purified TGR, DTNB reduction, TNB absorbance 405 nm; actives 3% (n = 360,000); Potency, µM (top dose mostly 114 µM), without a hit: at the highest dose activity change, negative = inhibition, most hits filed as inhibitors; active means well fitted inhibition curve with a large enough effect; inconclusive means small, poorly fitted or top-dose-only effect; inactive means no such curve, though single readings can be large or run the other way; further: potency means the concentration at half of the fitted maximal effect; on the % scale 0 is the no-effect control and ±100 the full control effect; nearly all actives have a fitted effect of over 60% in size
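Kinetic colorimetric format: TGR-catalysed, NADPH-driven DTNB reduction monitored via TNB absorbance. Enzyme dispensed at 20 nM; compound exposure 15 min at room temperature before reaction start.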
FMDV antiviral = High Throughput Screening for Foot and Mouth Disease Virus Antivirals | FMDV antiviral cell-based qHTS | Potency, µM (titrated, usually from 57.9 µM), for inactives: at the top dose activity change, negative = inhibition, actives largely listed as inhibitors | actives 1.2% (n = 410,000) | AID 1159524, 2015; calls by dose curve; tested in HEK293T cells; further: read-out not given here; potency means the concentration at half of the fitted maximal effect; on the % scale 0 is the no-effect control and ±100 the full control effect; nearly all actives have a fitted effect of over 45% in size
Cycloheximide cs = Cycloheximide Counterscreen for Small Molecule Inhibitors of Shiga Toxin; cell reporter, cycloheximide protein synthesis inhibition counterscreen; max response, %; actives 12% (n = 300,000); in the data active means max response mostly above about 13%, no sharp cut-off; inactive means mostly below about 14%; further: read at 38.3 µM for the half of the compounds with a filed dose; 0% is about no effect
* marks the source's active call; other numbers are inactive results; ? = inconclusive; . = no result shown; + = active, no number. Shown are actives, neighbours in structure and some others; about 12% of the full set was active somewhere.

SMILES	Shiga inhibitor	Sm TGR block	FMDV antiviral	Cycloheximide cs
COc1ccc2cc(C(=O)/C=C/c3cc(OC)c(OC)c(OC)c3)ccc2c1	12	-14%	-10%	17
O=C(NCCO)c1c(-c2ccc3c(c2)OCO3)noc1-c1ccsc1	.	.	-9%	.
CCC(=O)N1CCc2cc(Br)cc(S(=O)(=O)N3CCCC(C(=O)Nc4ccc(C)c(F)c4)C3)c21 (stereo not given)	.	-2%	-9%	.
O=C(NNC(=O)c1ccc(NC(=O)c2ccccc2)cc1)c1ccc(F)cc1	10	-19%	-5%	-1
Cc1cccc(-c2nc(C#N)c(NCc3ccco3)o2)c1	54*	-9%	82%	57*
CNC(=S)N/N=C/c1c(C)nn(-c2ccccc2)c1Cl	61*	-2%	23%	35*
O=[N+]([O-])c1cccnc1NCCNc1ncc(C(F)(F)F)cc1Cl	77*	2%	-7%	39*
CCN1CCN(C(c2ccc(SC)cc2)c2c(O)cc(C)n(Cc3ccco3)c2=O)CC1 (stereo not given)	.	3.5µM*	-16%	.
COc1ccc(-n2c(=O)c3c4c(sc3n(Cc3cc(C)ccc3C)c2=O)CN(C(C)=O)CC4)c(OC)c1	.	-1%	-10%	.
CC(C)c1onc(C(=O)NC(C)c2ccccc2)c1[N+](=O)[O-] (stereo not given)	-3	40µM*	3%	9
CCn1c(N2CCC(Cc3ccccc3)CC2)nc2c1c(=O)[nH]c(=O)n2C	-20	6%	28µM*	-3
CCCn1c(C)cc(C(=O)CN2C(=O)c3cccc(N)c3C2=O)c1C	14	1%	30%	17*
COc1ccc2c(c1)Cc1sc(NC(=O)c3cccs3)nc1-2	149*	1%	-20%	74*
CC(=O)Oc1ccc(C(=O)Nc2cccnc2)cc1	21	-17%	2%	-3
CCN(CC)C1CC(=O)N(c2cccc(Cl)c2)C1=O (stereo not given)	.	4µM*	-15%	-4
COc1ccc2nc(N/C(N)=N/C(=S)Nc3ccc(C)c(C)c3)nc(C)c2c1	-9	1%	.	3
COC(=O)c1ccc(/C=C/c2nc3ccccc3c(=O)[nH]2)cc1	51*	4%	18%	13
COc1ccc(CNCCCSc2nnnn2C)c(OC)c1	.	?	7%	.
Cc1nn(-c2ccccc2)c(N)c1Sc1ccc([N+](=O)[O-])cc1	12	-10%	32µM*	20*
CCOC(=O)/C(C#N)=C\C1=C(N2CCOCC2)CC(C)(C)OC1	27	32µM*	-2%	9
O=C(NCc1ccc(F)cc1)C1Cc2ccccc2CN1C(=O)c1ccco1 (stereo not given)	-6	7%	2%	4
O=C(Cn1nnc2ccccc21)OCC(=O)c1ccc(Cl)cc1	3	1%	.	2
Cc1ccc(S(=O)(=O)/N=C2/NC(=O)/C(=C/c3ccc(Br)o3)S2)cc1	-5	22µM*	1%	-2
COC(=O)CC1(c2ccccc2)C(=O)c2ccccc2C1=O	-14	-24%	-1%	1
COc1ccc(CCNC(=O)C(=O)NCC2OCCN2S(=O)(=O)c2ccc3c(c2)OCCO3)cc1OC (stereo not given)	-19	-17%	-12%	-1
SMILES	Shiga inhibitor	Sm TGR block	FMDV antiviral	Cycloheximide cs
COc1ccc(/C=N/NC(=O)c2ccccc2O)cc1CN1CCOCC1	40	0%	-5%	7
Cc1nc2c(c(C)nn2C(C)(C)C)c(C)c1CCC(=O)Nc1ccc(F)cc1	.	3%	-1%	.
Cc1cccc(C)c1Nc1nnc(SCc2nc3ccccc3s2)s1	69	-10%	18%	50*
CCc1cccc(NCc2ccccc2-c2nnc(-c3ccccc3Cl)o2)c1	.	5%	53%	.
O=C(N/N=C/c1cccc(O)c1)c1ccc2c(c1)OCCO2	9	0%	57%	9
Cc1ccc(C)c(CSc2nnc3[nH]c(=O)cc(C)n23)c1	.	7%	-12%	.
COC(=O)Cc1c(C)c2cc3c(c(C)c2oc1=O)OCN(CCc1ccc(OC)cc1)C3	.	-5%	-8%	.
CCC1CN(CCNC(=O)c2scc3c2OCCO3)Cc2cc(OC)ccc2O1 (stereo not given)	.	.	27%	.
COc1ccc(C(=O)Nc2nc3n(n2)C(c2ccc(F)cc2)C=C(c2ccc(Cl)cc2)N3)cc1 (stereo not given)	.	-12%	-4%	.
COc1ccc(C(=O)Nc2ccc(NC(=O)C3CC3)cn2)cc1	34	-9%	26%	13
COc1ccc(OCC(=O)c2c(O)c3ccccc3oc2=O)cc1	-2	32µM*	19%	-3
COC(=O)c1c(NC(=O)CCc2ccc(C)o2)sc(C)c1C	22	40µM*	-10%	3
Cc1ccc(NC(=O)c2nsc(Cl)c2Cl)cc1	70*	4%	69%	56*
O=C(C1=C(O)C(=O)N(CCN2CCOCC2)C1c1cccc(Br)c1)c1cc2ccccc2o1 (stereo not given)	-1	0%	11%	-3
CN=C1NN=C(c2cc(C)n(-c3c(C)n(C)n(-c4ccccc4)c3=O)c2C)CS1	-6	-24%	-10%	-3
OC1CCC(NC(=S)Nc2ccc(SC(F)F)cc2)CC1 (stereo not given)	75*	-17%	24%	36*
COC(=O)c1ccc(NC(=O)C(=O)c2cccn2C)cc1	54*	1%	-15%	29*
Cc1c(C(=O)Nc2nc3ccccc3[nH]2)oc2c(Cl)cccc12	76*	-1%	35%	32*
O=C(NCc1ccco1)C1CCN(C(=O)c2ccc([N+](=O)[O-])cc2)CC1	9	25µM*	-3%	7
COc1ccc(CCNC(=O)c2cc(COc3c(F)cccc3F)on2)c(OC)c1	70*	1%	27%	37*
COc1ccccc1-c1nc(SCC(=O)NCc2ccccc2)c2c(=O)n(C)c(=O)n(C)c2n1	.	-33%	-16%	.
COc1ccc2c(C)nc(N/C(N)=N/S(=O)(=O)c3ccc(C)cc3)nc2c1	-7	.	34%	-2
Cc1ccc(S(=O)(=O)/N=C(\N)Nc2nc(C)c3ccccc3n2)cc1	16	8%	49%	21*
Oc1c(C=Nc2ccccc2)sc2ccccc12	3	-11%	-63%	-2
CC(=NNc1nc2ccccc2s1)c1ncccn1	.	.	-16%	.
SMILES	Shiga inhibitor	Sm TGR block	FMDV antiviral	Cycloheximide cs
CCN1CCN(Cc2ccc(OCc3ccccc3)cc2)CC1	+	0%	13%	50*
CCOc1ccc(-n2c(SCC(=O)Nc3ccc(F)cc3)nc3c([nH]c4ccccc43)c2=O)cc1	.	-4%	0%	.
COc1ccc(-n2c(C)c(C)c3c(NCCO)ncnc32)cc1	59*	?	42%	33*
Cn1c2ccccc2c(=O)c2ccc(C#CC3(N)CCCCC3)cc21	85*	-10%	6%	45*
O=C(Nc1ccc2oc(-c3ccccc3)nc2c1)c1ccccc1F	59*	-20%	40%	20*
O=c1c2cc(N3CCOCC3)ccc2[nH]c(=S)n1Cc1ccc(Cl)cc1	40*	0%	2%	76*
O=C(c1ccc([N+](=O)[O-])cc1)N1c2ncnn2C2(CCCCC2)[C@@H]2CCCC[C@@H]21	.	5%	?	.
CCOC(=O)C1CCN(C(=S)NC(=O)c2cccs2)CC1	47	0%	19%	29*
Cc1ccc(C(=O)N2CCN(c3ccccc3)CC2)cc1C	43*	-10%	.	27*

Bioassay records (PubChem BioAssay)
